Assay results: the supplement of paper PMC10849652
Of roughly 8,800 targets only a part is listed; those with a hit were picked by preference. About 0.5% of all pairs of compound and target were hits. Values without a mark were called inactive.

Legend:
Experiment in all cases: log2 fold change, soluble protein after heating vs DMSO (PISA); higher = thermal stabilisation; K562 lysate, 10 uM; active = over 0.2 and 3.5 SD of the protein, either way, in both replicates (recomputed)
erlotinib = compound: C#Cc1cccc(Nc2ncnc3cc(OCCOC)c(OCCOC)cc23)c1 [erlotinib]
Outline: (§1)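 The values are log-two fold changes in thermal stability compared with solvent controls and come from duplicates. They were obtained by TMTpro 16plex LC-MS/MS, with channel sums equalised, on the supernatant after 21,000xg for 90 min. That supernatant came from crude K562 extract at 1 mg/mL protein treated with 10 μM compound for 30 min, heated for 3 min across 48°C-58°C, pooled and brought to 0.5% NP-40 at 4°C.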

[1] = compound: C/C(=N\NC(=O)C1=CC(=CC=C1)S(=O)(=O)N2CCOCC2)/C3=C(C=CC(=C3)Cl)O
Outline: as §1

[2] = compound: C1=CC(=CC=C1C2=NC3=C(N2)C=C(C=C3)C(=O)N)OC4=CC=C(C=C4)Cl
Outline: as §1

[3] = compound: C1=CC2=C(C=CC(=C2)/C=C\3/C(=O)NC(=NCC4=CC=CS4)S3)N=C1
Outline: as §1

[4] = compound: C1=CC2=NC=CN=C2C=C1/C=C/3\C(=O)NC(=O)S3
Outline: as §1

[5] = compound: C1=CC=C(C=C1)C2=NC(=C(N2)C3=CC=NC=C3)C4=CC(=C(C=C4)Cl)O
Outline: as §1

[6] = compound: C1=CC=C2C(=C1)C3=NNC4=CC=CC(=C43)C2=O
Outline: as §1

[7] = compound: C1CCN(C1)C(=O)NC2=CC=CC(=C2)NC3=NC=C(C(=N3)NCCC4=CN=CN4)Br
Outline: as §1

[8] = compound: C1CN(CCC1(CC2=CC=C(C=C2)Cl)N)C3=NC=NC4=C3C=CN4
Outline: as §1

IRAK-1-4 Inhibitor I = compound: C1COCCN1CCN2C3=CC=CC=C3N=C2NC(=O)C4=CC(=CC=C4)[N+](=O)[O-] [IRAK-1-4 Inhibitor I]
Outline: as §1

UniProt O75970, sequence (O75970 whole entry, looked up): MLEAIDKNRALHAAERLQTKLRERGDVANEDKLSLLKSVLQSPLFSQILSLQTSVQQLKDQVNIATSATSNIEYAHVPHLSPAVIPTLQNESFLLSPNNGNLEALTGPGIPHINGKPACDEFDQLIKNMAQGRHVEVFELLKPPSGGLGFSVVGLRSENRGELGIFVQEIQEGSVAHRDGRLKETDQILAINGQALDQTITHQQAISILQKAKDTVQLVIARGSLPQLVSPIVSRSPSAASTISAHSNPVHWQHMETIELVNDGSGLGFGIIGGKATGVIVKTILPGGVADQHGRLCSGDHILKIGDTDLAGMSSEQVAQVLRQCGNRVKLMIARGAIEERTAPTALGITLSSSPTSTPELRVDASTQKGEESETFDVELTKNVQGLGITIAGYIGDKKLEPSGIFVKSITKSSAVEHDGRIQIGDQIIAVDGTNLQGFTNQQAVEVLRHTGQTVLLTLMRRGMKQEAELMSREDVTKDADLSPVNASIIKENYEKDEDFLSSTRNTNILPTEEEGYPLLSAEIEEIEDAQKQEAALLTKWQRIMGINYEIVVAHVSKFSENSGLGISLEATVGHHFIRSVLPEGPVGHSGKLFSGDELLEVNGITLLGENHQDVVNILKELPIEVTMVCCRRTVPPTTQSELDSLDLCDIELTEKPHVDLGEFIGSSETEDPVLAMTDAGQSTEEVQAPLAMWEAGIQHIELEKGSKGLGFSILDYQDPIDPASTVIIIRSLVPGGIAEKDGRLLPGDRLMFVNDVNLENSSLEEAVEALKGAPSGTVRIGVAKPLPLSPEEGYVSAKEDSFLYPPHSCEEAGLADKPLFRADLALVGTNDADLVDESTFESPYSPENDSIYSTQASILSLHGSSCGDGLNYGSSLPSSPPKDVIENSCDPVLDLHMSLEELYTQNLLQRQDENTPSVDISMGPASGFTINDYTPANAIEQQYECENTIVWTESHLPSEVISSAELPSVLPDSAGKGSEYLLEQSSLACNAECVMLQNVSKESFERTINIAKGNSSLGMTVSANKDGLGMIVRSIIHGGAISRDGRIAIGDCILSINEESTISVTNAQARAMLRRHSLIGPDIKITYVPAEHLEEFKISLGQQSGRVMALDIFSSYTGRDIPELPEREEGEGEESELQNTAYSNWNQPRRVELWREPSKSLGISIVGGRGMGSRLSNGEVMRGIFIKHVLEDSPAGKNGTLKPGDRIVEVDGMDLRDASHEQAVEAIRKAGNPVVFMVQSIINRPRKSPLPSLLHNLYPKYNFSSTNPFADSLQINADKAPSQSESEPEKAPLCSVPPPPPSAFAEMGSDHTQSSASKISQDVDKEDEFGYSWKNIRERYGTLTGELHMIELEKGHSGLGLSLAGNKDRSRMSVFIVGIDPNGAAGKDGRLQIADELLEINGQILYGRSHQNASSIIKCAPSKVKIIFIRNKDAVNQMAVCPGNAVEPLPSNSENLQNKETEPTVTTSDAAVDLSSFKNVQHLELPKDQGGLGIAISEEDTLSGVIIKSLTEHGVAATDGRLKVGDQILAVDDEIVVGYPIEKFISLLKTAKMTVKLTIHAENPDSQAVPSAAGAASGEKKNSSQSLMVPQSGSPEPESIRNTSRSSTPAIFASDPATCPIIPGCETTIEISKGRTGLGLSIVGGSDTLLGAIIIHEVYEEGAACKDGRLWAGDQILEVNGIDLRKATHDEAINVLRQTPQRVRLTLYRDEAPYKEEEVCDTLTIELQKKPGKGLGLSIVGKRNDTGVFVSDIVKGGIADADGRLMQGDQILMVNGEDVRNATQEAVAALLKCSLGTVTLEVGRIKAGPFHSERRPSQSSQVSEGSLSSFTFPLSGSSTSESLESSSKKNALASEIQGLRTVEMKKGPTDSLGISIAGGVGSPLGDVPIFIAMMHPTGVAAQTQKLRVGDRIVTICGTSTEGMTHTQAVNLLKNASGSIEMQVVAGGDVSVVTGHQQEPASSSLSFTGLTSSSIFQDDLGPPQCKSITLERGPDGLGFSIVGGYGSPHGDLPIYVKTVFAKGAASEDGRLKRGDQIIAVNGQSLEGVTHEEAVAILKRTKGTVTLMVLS
UniProt Q8IVT5, sequence (Q8IVT5 whole entry, looked up): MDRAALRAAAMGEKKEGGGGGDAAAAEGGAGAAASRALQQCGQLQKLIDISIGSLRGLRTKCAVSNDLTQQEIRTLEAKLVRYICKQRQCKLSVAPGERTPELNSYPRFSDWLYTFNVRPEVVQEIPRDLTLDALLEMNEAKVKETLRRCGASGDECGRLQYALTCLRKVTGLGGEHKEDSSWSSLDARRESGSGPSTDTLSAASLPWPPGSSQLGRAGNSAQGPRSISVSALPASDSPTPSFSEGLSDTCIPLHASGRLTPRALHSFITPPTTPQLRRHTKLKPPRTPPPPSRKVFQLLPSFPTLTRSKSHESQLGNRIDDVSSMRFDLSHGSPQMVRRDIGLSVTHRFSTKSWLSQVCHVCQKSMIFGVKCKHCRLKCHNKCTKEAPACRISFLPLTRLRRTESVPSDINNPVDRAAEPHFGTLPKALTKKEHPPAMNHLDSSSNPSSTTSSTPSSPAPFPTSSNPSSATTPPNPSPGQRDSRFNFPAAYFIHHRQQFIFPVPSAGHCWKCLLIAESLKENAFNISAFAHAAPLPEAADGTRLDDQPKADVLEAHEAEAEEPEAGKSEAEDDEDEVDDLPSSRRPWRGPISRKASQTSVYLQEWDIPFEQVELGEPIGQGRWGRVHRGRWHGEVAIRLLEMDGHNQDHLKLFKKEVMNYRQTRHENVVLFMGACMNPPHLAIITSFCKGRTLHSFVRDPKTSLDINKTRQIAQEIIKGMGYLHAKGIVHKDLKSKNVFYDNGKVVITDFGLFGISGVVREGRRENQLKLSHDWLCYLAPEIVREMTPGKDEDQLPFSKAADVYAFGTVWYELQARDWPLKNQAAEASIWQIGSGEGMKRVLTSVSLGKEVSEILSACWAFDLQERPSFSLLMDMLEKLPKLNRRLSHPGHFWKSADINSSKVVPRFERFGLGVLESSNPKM
UniProt Q08380, sequence (Q08380 whole entry, looked up): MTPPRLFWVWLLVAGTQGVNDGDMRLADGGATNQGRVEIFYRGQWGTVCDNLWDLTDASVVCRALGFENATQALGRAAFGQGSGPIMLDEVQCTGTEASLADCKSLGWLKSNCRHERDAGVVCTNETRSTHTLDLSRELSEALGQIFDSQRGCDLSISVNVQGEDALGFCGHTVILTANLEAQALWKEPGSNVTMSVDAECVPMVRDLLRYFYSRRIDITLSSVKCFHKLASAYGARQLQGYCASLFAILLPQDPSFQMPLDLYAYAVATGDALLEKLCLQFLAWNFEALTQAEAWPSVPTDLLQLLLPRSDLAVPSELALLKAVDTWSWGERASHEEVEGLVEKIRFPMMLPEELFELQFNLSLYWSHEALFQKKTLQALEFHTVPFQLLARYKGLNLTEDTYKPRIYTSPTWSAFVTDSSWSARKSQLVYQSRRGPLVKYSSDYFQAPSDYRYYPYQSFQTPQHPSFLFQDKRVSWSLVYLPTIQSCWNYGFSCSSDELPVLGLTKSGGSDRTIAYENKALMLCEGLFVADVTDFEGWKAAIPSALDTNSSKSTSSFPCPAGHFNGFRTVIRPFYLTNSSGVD
UniProt O95819, sequence (O95819 whole entry, looked up): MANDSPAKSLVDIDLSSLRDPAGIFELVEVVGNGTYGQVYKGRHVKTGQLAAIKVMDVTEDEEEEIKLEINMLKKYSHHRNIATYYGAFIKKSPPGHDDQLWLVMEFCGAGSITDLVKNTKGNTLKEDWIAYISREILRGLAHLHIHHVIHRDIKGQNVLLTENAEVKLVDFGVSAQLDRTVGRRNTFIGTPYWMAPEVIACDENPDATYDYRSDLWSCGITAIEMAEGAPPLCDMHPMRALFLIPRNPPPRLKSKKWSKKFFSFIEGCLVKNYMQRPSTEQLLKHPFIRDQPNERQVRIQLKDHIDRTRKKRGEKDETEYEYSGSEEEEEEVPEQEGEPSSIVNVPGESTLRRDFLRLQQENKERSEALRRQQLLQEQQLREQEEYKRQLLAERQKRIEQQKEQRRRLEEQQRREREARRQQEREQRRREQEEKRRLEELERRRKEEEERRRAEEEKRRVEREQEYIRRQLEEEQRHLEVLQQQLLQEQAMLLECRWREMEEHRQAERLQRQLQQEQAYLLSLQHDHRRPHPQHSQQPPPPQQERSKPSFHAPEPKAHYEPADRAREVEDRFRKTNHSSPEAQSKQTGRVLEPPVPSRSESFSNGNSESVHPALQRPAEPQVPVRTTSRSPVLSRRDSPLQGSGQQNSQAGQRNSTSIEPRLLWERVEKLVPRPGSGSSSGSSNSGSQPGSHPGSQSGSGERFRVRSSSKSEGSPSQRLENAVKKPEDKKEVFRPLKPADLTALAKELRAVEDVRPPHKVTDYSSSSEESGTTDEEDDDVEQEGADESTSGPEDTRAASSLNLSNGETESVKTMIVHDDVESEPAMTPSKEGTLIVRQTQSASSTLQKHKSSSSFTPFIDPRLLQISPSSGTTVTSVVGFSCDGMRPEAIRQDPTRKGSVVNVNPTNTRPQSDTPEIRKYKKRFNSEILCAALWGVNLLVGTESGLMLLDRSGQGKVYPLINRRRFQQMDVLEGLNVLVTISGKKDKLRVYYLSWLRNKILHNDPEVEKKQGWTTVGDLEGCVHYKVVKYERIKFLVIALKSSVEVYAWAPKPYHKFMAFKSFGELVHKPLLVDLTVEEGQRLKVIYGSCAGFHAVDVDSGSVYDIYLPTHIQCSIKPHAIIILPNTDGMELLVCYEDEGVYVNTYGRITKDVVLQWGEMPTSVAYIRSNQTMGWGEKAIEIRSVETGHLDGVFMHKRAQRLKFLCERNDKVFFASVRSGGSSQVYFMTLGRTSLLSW
UniProt Q13015, sequence (Q13015 whole entry, looked up): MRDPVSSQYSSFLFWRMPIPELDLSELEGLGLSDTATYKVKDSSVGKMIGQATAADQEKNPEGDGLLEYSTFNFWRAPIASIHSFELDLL
UniProt O15243, sequence (O15243 whole entry, looked up): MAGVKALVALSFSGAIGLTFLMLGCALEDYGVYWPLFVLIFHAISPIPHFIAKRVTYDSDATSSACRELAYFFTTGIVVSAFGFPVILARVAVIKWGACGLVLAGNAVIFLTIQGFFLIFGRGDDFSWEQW

Target | log2 fold change (erlotinib) | log2 fold change [1] | log2 fold change [2] | log2 fold change [3] | log2 fold change [4] | log2 fold change [5] | log2 fold change [6] | log2 fold change [7] | log2 fold change [8] | log2 fold change (IRAK-1-4 Inhibitor I)
MLLT11 (UniProt Q13015) | 0.053 | -0.018 | -0.271 | 0.063 | -0.038 | -0.018 | -0.054 | -0.372 | 0.111 | 0.044
MAPK1 (UniProt P28482) | -0.021 | -0.017 | 0.001 | 0.001 | -0.016 | -0.003 | 0.065 | 0.017 | 0.009 | -0.009
KIFC1 (UniProt Q9BW19) | 0.003 | 0.061 | 0.011 | -0.002 | -0.048 | 0.011 | -0.012 | -0.009 | 0.025 | -0.023
KSR1 (UniProt Q8IVT5) | 0.011 | -0.099 | -0.038 | 0.058 | 0.022 | 0.059 | -0.078 | 0.015 | -0.037 | -0.008
MOCS1 isoform 8 (UniProt Q9NZB8) | -0.055 | -0.002 | 0.074 | 0.058 | -0.008 | 0.026 | 0 | -0.056 | 0.183 | 0.02
MDM2 isoform 11 (UniProt Q00987) | 0.108 | -0.039 | 0.037 | -0.071 | 0.021 | 0.084 | 0.04 | – | – | 0.151
MEX3A (UniProt A1L020) | – | 0.108 | – | -0.108 | – | -0.007 | -0.29 | – | – | 0.168
MAPKAP1 (UniProt Q9BPZ7) | -0.091 | – | -0.059 | – | – | 0.062 | – | 0.141 | -0.181 | -0.19
LYN isoform 2 (UniProt P07948) | -0.161 | – | -0.093 | – | – | 0.132 | – | -0.035 | -0.385 | 0.493
KMT2B (UniProt Q9UMN6) | -0.494 | – | -0.226 | – | – | – | – | -0.028 | -0.015 | –
MAP3K6 (UniProt O95382) | – | 0.05 | – | 0.183 | – | – | 0.487 | 0.033 | -0.008 | –
LRRC9 (UniProt Q6ZRR7) | – | -0.037 | – | 0.02 | – | – | -0.01 | -0.044 | -0.07 | –
LRPPRC (UniProt H7C3W8) | – | -0.13 | – | -0.053 | – | – | -0.3 | – | – | –
MRPL27 (UniProt Q9P0M9) | -0.072 | – | 0.068 | – | -0.019 | 0.056 | – | 0.023 | 0.019 | -0.044
MMS22L (UniProt Q6ZRQ5) | 0.067 | 0.032 | 0 | -0.093 | 0.037 | – | 0.064 | 0.019 | -0.021 | –
METTL21A (UniProt Q8WXB1) | -0.074 | – | -0.011 | – | 0.019 | -0.027 | – | – | – | -0.04
MME (UniProt P08473) | 0 | – | 0.052 | – | -0.067 | 0.011 | – | – | – | 0.095
MRC2 (UniProt Q9UBG0) | -0.225 | – | 0.031 | – | – | – | – | 0.011 | 0.061 | –
MAN2B2 (UniProt Q9Y2E5) | 0.006 | – | -0.019 | – | -0.003 | -0.035 | – | -0.01 | 0.045 | 0.009
MED25 isoform 3 (UniProt Q71SY5) | 0.092 | – | 0.01 | – | -0.062 | -0.006 | – | 0.06 | 0.073 | 0.073
MAP4K4 isoform 6 (UniProt O95819) | 0.006 | – | 0.156 | – | 0.094 | -0.061 | – | 0.003 | -0.078 | -0.049
MRPL22 (UniProt Q9NWU5) | -0.424 (active) | – | -0.074 | – | – | 0.006 | – | – | – | -0.01
KIF3C (UniProt O14782) | 0.389 | 0.05 | -0.082 | -0.116 | – | 0.025 | -0.117 | 0.158 | 0.146 | -0.023

Target | log2 fold change (erlotinib) | log2 fold change [1] | log2 fold change [2] | log2 fold change [3] | log2 fold change [4] | log2 fold change [5] | log2 fold change [6] | log2 fold change [7] | log2 fold change [8] | log2 fold change (IRAK-1-4 Inhibitor I)
LRRC7 (UniProt Q96NW7) | – | 0.042 | – | -0.493 (active) | -0.108 | 0.065 | 0.038 | 0.02 | 0.067 | 0.048
MED28 (UniProt Q9H204) | 0.057 | – | 0.039 | – | – | 0.045 | – | – | – | -0.012
KIFC3 isoform 6 (UniProt Q9BVG8) | 0.091 | 0.069 | 0.14 | 0.004 | 0.076 | – | -0.077 | -0.103 | 0.158 | –
KRAS (UniProt P01116) | -0.112 | 0.033 | 0.069 | -0.052 | – | -0.036 | -0.041 | -0.021 | -0.008 | 0.007
LRIF1 (UniProt Q5T3J3) | -0.015 | 0.11 | 0.046 | -0.301 (active) | – | 0 | 0.1 | -0.031 | -0.009 | -0.02
MRPL30 isoform 2 (UniProt Q8TCC3) | -0.004 | – | -0.01 | – | -0.037 | -0.03 | – | 0.067 | 0.015 | 0.015
KLC1 isoform 10 (UniProt Q07866) | 0.071 | – | -0.165 | – | 0.122 | – | – | 0.241 | -0.337 | –
MEGF8 (UniProt Q7Z7M0) | 0.045 | – | 0.016 | – | 0.013 | 0.075 | – | -0.116 | 0.071 | -0.36 (active)
LRP1 (UniProt Q07954) | – | 0.266 | – | -0.092 | – | – | -0.211 | -0.196 | -0.055 | –
MCUB (UniProt Q9NWR8) | 0.048 | – | -0.069 | – | 0.209 | 0.048 | – | – | – | -0.12
LSM11 (UniProt P83369) | 0.104 | 0.262 | 0.065 | -0.056 | – | – | -0.044 | -0.029 | -0.055 | –
LEPROT (UniProt O15243) | 0.176 | – | -0.116 | – | -0.02 | -0.064 | – | 0.122 | 0.045 | -0.036
KIF18B (UniProt Q86Y91) | – | – | – | – | – | – | – | -0.117 | 0.033 | –
MPDZ (UniProt O75970) | -0.017 | -0.061 | -0.095 | -0.273 | – | -0.091 | 0.004 | -0.099 | 0.108 | 0.149
KIF21A (UniProt H0YI78) | -0.064 | – | 0.088 | – | -0.015 | – | – | – | – | –
LRRIQ1 (UniProt Q96JM4) | – | 0.038 | – | -0.003 | – | 0.041 | -0.003 | – | – | -0.083
MDM1 (UniProt Q8TC05) | -0.018 | -0.105 | -0.036 | -0.066 | – | -0.054 | -0.041 | -0.05 | -0.075 | -0.043
LGALS3BP (UniProt Q08380) | -0.154 | 0.293 | 0.064 | 0.331 | – | – | -0.203 | 0.018 | -0.171 | –
MAPK7 (UniProt Q13164) | -0.1 | – | 0.012 | – | – | – | – | -0.057 | 0.032 | –
LIMK1 (UniProt P53667) | – | 0.114 | – | -0.088 | 0.133 | -0.002 | 0.029 | 0.068 | -0.05 | 0.06
LY6E (UniProt Q16553) | – | -0.095 | – | 0.049 | -0.033 | – | -0.27 | -0.02 | 0.025 | –
KRAS isoform 2 (UniProt P01116) | -0.038 | – | 0.087 | – | – | -0.071 | – | -0.044 | 0.015 | 0.033
